Rows were chosen to be rich in hits. Some 11% of all compounds tested hit in one or more screens of this group.
Pf growth 96h = inhibits malaria parasite growth, 96 h; P. falciparum luciferase reporter growth, 96 h; Potency, µM (highest dose often 28.7 µM), for the others: at the top dose activity change, negative = inhibition, most hits filed as inhibitors; hit rate 6.9% among 320,000; AID 504834; note: % is set by controls: 0 for no effect and ±100 for the full control effect
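Parasite growth measured via integrated firefly luciferase reporter in P. falciparum. Infected erythrocytes at 2% hematocrit, 0.05% parasitemia final were treated 96 hours at 37 C under 5% CO2, and luminescence was read.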
AMA1 RON2 block = AMA1-RON2 (P. falciparum) interaction inhibition. AlphaScreen AMA1-biotinylated RON2 peptide binding. Potency, µM (top dose mostly 58.2 µM), without a hit: top-dose activity change, negative = inhibition, actives largely listed as inhibitors. hit rate 0.2% among 360,000. AID 720542;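 note: 0% = vehicle wells and -100% = peptide control; nearly all actives have a fitted effect of over 45% in size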
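AMA1 (3D7) with his tag at 25 nM final met compounds first, then biotinylated RON2 peptide at 25 nM; detection used donor plus acceptor beads, 10 µg/mL apiece, read by AlphaScreen after 30 min at room temperature.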
Pf growth 48h = P. falciparum growth inhibition at 48 hours (one generation); P. falciparum luciferase growth in erythrocytes, 48 h; hit rate 5.9% among 310,000; Potency, µM (top dose mostly 28.7 µM), for the others: top-dose activity change, negative = inhibition, most hits filed as inhibitors; note: % is set by controls: 0 for no effect and ±100 for the full control effect
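In quantitative HTS format, infected erythrocytes bearing luciferase-reporter parasites were treated for a single generation at 37 C. Luminescence after adding detection reagent served as the growth measure.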
Sm TGR inh = inhibitors of Schistosoma mansoni thioredoxin glutathione reductase; purified TGR, DTNB reduction, TNB absorbance 405 nm; Potency, µM (doses to about 114 µM), for the others: at the top dose activity change, negative = inhibition, hits mostly inhibitors; hit rate 3% among 360,000; note: % is set by controls: 0 for no effect and ±100 for the full control effect; nearly all actives have a fitted effect of over 60% in size
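First, TGR (20 nM dispensed) and NADPH were mixed with compound. Second, a 15 min room-temperature incubation followed. Third, further NADPH and then DTNB were added to start the reaction. Finally, TNB absorbance was monitored kinetically.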
NS1 inh = influenza NS1 inhibition. Potency, µM (titrated, usually from 46.1 µM), for inactives: at the highest dose activity, positive = more growth. hit rate 0.4% among 270,000. AID 2326; calls by dose curve; note: actives are rising curves; nearly all actives have a fitted effect of over 50% in size
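In this qHTS, NS1 from influenza A is expressed in budding yeast, where it slows growth. Cells are switched from glucose to 2% galactose medium (pH 6.0, -URA), treated with compound, and growth recovery is read at OD600.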
An asterisk follows results filed as active. Unless noted, calls come from the whole dose curve; as a rule, active = well fitted curve in the direction sought with a large enough effect; inconclusive = small, poorly fitted or top-dose-only effect, or another doubt; inactive = no such curve, though single readings can be large; an effect the other way counts as inactive or inconclusive. Potency is the fitted concentration of half-maximal effect.

How did CCn1cc(CN2CCc3c([nH]c4ccccc34)C2c2cccc(O)c2)c(C)n1 (stereo not given) do in these assays?
Pf growth 96h: -1%; AMA1 RON2 block: -21%; Pf growth 48h: -17%; Sm TGR inh: -10%; NS1 inh: -6%

What do the screens show for `CCN(C(=O)C(=O)c1c[nH]c2ccccc12)c1ccccc1`?
Pf growth 96h: inconclusive; AMA1 RON2 block: 13%; Pf growth 48h: 28%; Sm TGR inh: -13%; NS1 inh: 10%

Results for CC1(C)Cc2c(sc(NC(=O)/C=C/C(=O)O)c2C#N)CO1 ?
Pf growth 96h: 2.9µM*; AMA1 RON2 block: -2%; Pf growth 48h: 4.1µM*; Sm TGR inh: inconclusive; NS1 inh: -4%

What do the screens show for `O=C(N/N=C/c1ccc(-c2ccccc2[N+](=O)[O-])o1)c1cncc(Br)c1`?
Pf growth 96h: 14%; AMA1 RON2 block: 47%; Pf growth 48h: 2%; Sm TGR inh: -14%; NS1 inh: -30%

What do the screens show for `Cc1cccc(CCN2C(Nc3ccccc3)=NC[C@@H]2C)c1`?
Pf growth 96h: 0%; AMA1 RON2 block: 6%; Pf growth 48h: inconclusive; Sm TGR inh: -2%

How did CCOc1ccc(NC(=O)c2c(NCc3sccc3C)sc3c2CCCCC3)cc1 do in these assays?
Sm TGR inh: 7.9µM*

How did CC(OC(=O)c1cccc(S(=O)(=O)N(C)C)c1)C(=O)NCc1ccc2c(c1)OCO2 (stereo not given) do in these assays?
Pf growth 96h: -3%; AMA1 RON2 block: -14%; Pf growth 48h: -13%; Sm TGR inh: -12%

What do the screens show for `CN(C)/C=C1/Sc2ccccc2C1=O`?
AMA1 RON2 block: -16%; Pf growth 48h: 11%; Sm TGR inh: 7%; NS1 inh: -153%

What do the screens show for `Cc1ccc(Cl)cc1N1CCN(C(=O)c2c(C)oc3ncnc(N4CCCCC4)c23)CC1`?
Sm TGR inh: 11%

What do the screens show for `CC(C)(C)NC(=O)NC(=O)COC(=O)Cn1cnc2ccccc2c1=O`?
Pf growth 96h: -3%; AMA1 RON2 block: -2%; Pf growth 48h: 12µM*; Sm TGR inh: -2%

How did CCCc1cc(=O)oc2cc(C)cc(OCC(=O)N3CCC(C(=O)O)CC3)c12 do in these assays?
Pf growth 96h: 36%; AMA1 RON2 block: 15%; Pf growth 48h: -1%; Sm TGR inh: 3%; NS1 inh: -3%

What do the screens show for `CCCC[C@@H]1C=C(C(=O)O)[C@H](c2ccc(C#N)cc2)N1S(=O)(=O)c1ccc(C)cc1`?
AMA1 RON2 block: -3%

What do the screens show for `Cc1ccccc1-n1ncc2c1CC(C)(C)CC2NC(=O)C1CCC1` (stereo not given)?
Pf growth 96h: 14%; AMA1 RON2 block: -5%; Pf growth 48h: inconclusive; Sm TGR inh: -1%; NS1 inh: -10%

What do the screens show for `O=C(CCCSc1nc2ccccc2c(=O)[nH]1)c1ccccc1`?
Pf growth 96h: -1%; AMA1 RON2 block: -7%; Pf growth 48h: 20%; Sm TGR inh: 0%; NS1 inh: -6%

What do the screens show for `CS(=O)(=O)NNC(=O)Cn1nnc(-c2ccc(OCc3ccccc3Cl)cc2)n1`?
AMA1 RON2 block: 15%

Results for CC[C@H](C)[C@H]1CNC(=S)N1CC1CCN(CCCCc2ccccc2)CC1 ?
AMA1 RON2 block: -10%

How did Cc1ccc(C)c(N(CC(=O)NCCSCc2ccco2)S(C)(=O)=O)c1 do in these assays?
Pf growth 96h: inconclusive; AMA1 RON2 block: 70%; Pf growth 48h: inconclusive; Sm TGR inh: 20µM*; NS1 inh: inconclusive

What do the screens show for `O=S(=O)(NNc1ccc(Cl)nn1)c1ccc(F)cc1`?
Pf growth 96h: 0%; AMA1 RON2 block: 39%; Pf growth 48h: -19%; Sm TGR inh: 1%; NS1 inh: 17%

What do the screens show for `CCN(C(=O)c1sc2nc3n(c(=O)c2c1C)CCCCC3)c1ccc(OC)cc1`?
Sm TGR inh: 22µM*

How did Cn1c(CNC(=O)Nc2cccc(Cl)c2)nnc1SCc1ccccc1 do in these assays?
Pf growth 96h: 13µM*; AMA1 RON2 block: 12%; Pf growth 48h: inconclusive; Sm TGR inh: 7%; NS1 inh: -66%

How did Cc1ccc(OC(C)C(=O)Nc2ccncc2)cc1 (stereo not given) do in these assays?
Pf growth 96h: -22%; AMA1 RON2 block: -10%; Pf growth 48h: -10%; Sm TGR inh: -5%; NS1 inh: 0%

Results for Cc1ccc2c(c1)N(CC(=O)NCCCN1CCN(C)CC1)C(=O)CO2 ?
Pf growth 96h: 18%; AMA1 RON2 block: -9%; Pf growth 48h: 32%; Sm TGR inh: 9%; NS1 inh: 1%

Results for COc1ccc(-c2csc(C3=C(O)CN(Cc4ccc(Cl)cc4)C3=N)n2)cc1OC ?
AMA1 RON2 block: 0%; Pf growth 48h: inconclusive; Sm TGR inh: -9%; NS1 inh: -1%

How did Cc1ccc(S(=O)(=O)NCC(=O)NCC(=O)OCC(=O)N2CC(=O)Nc3ccccc32)cc1C do in these assays?
Pf growth 96h: 20%; AMA1 RON2 block: 15%; Pf growth 48h: 1%; Sm TGR inh: 0%

Results for CN(C(=O)COC(=O)c1c2c(nc3ccccc13)CCCC2)c1c(N)n(Cc2ccccc2)c(=O)[nH]c1=O ?
Pf growth 96h: 8.3µM*; AMA1 RON2 block: 3%; Pf growth 48h: 13µM*; Sm TGR inh: 0%

What do the screens show for `Cc1cccc(N=C2NN=C(c3c(C)[nH]c4ccccc34)CS2)c1`?
Pf growth 96h: 1.5µM*; AMA1 RON2 block: 13%; Pf growth 48h: 2.6µM*; Sm TGR inh: -3%; NS1 inh: 25%

Results for CC(C)OC(=O)c1c(NC(=O)C2c3ccccc3Oc3ccccc32)sc2c1CCCC2 ?
Sm TGR inh: 7%

Results for CCOc1ccccc1-c1noc(CCC(=O)Nc2cccnc2)n1 ?
Pf growth 96h: 8.3µM*; AMA1 RON2 block: 4%; Pf growth 48h: 11%; Sm TGR inh: 3%; NS1 inh: 13%

How did COc1ccc(-c2nn(-c3ccccc3)cc2/C=N/N=C(N)N)cc1OC do in these assays?
Pf growth 96h: 1.9µM*; AMA1 RON2 block: -16%; Pf growth 48h: 1.7µM*; Sm TGR inh: -2%; NS1 inh: 10%

How did O=C1CC(c2ccccc2Cl)c2c(sc3c(=O)[nH]c(CCl)nc23)N1 (stereo not given) do in these assays?
Pf growth 96h: inconclusive; Pf growth 48h: -17%; Sm TGR inh: 25µM*; NS1 inh: 0%

How did O=C(N/N=C/c1ccncc1)c1ccccc1OCc1ccc(Br)cc1 do in these assays?
Pf growth 96h: 1.9µM*; AMA1 RON2 block: -1%; Pf growth 48h: -62%; Sm TGR inh: -7%; NS1 inh: -2%
